Assay results as given in the supplement of paper PMC10849652.
Targets with a hit are over-represented here; the source holds about 7,900 in all. About 0.6% of all pairs of compound and target were hits. Values without a mark were called inactive.

Tests used:
Assay in all cases: log2 fold change, soluble protein after heating vs DMSO (PISA); higher = thermal stabilisation; K562 cells, 10 uM, 30 min; active = over 0.2 and 3.5 SD of the protein, either way, in both replicates (recomputed)
[1] = compound: NC(=O)Nc1cc(-c2cccc(F)c2)sc1C(=O)N[C@H]1CCCNC1
Outline: (§1)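 K562 cells at 2×10^6 cells/mL were treated for 30 min with 10 μM compound, and aliquots were heated for 3 min over 48°C-58°C before pooling. Extraction used PBS with 0.5% NP-40 at 4°C, and soluble protein was the supernatant after 21,000xg for 90 min, measured by TMTpro 16plex LC-MS/MS with channel sums equalised. Thermal stability values, relative to control samples and from duplicates, are log2 fold changes.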

[2] = compound: NC(=O)c1cnc(N[C@@H]2CCCC[C@@H]2N)nc1Nc1cccc(-n2nccn2)c1
Outline: as §1

[3] = compound: NC1(c2ccc(-c3nc4ccn5c(=O)[nH]nc5c4cc3-c3ccccc3)cc2)CCC1
Outline: as §1

[4] = compound: NCC(=O)Nc1ccc(-n2nc(C(F)(F)F)cc2-c2ccc3c(ccc4ccccc43)c2)cc1
Outline: as §1

[5] = compound: Nc1ccccc1NC(=O)c1ccc(CNC(=O)OCc2cccnc2)cc1 [entinostat]
Outline: as §1

[6] = compound: O=C(CCCCCCC(=O)Nc1ccccc1)NO [vorinostat]
Outline: as §1

[7] = compound: O=C(CCCCCCNC(=O)c1cnc(N(c2ccccc2)c2ccccc2Cl)nc1)NO [citarinostat]
Outline: as §1

[8] = compound: O=C(O)c1ccc2c(c1)nc(Nc1cccc(Cl)c1)c1ccncc12 [silmitasertib]
Outline: as §1

[9] = compound: O=C1NC(=O)C(c2cnc3ccccn23)=C1c1cn2c3c(cc(F)cc13)CN(C(=O)N1CCCCC1)CC2
Outline: as §1

[10] = compound: c1cc(OCCN2CCCCC2)cc(-c2n[nH]c3ccc(-c4nnc[nH]4)cc23)c1
Outline: as §1

Chain of UniProt Q93096 (Q93096 whole entry, looked up): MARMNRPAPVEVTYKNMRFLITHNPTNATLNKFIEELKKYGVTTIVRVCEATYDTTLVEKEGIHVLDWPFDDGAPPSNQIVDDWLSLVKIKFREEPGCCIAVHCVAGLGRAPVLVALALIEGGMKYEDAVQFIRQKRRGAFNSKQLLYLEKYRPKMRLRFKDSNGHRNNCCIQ
Chain of UniProt Q9NVM4 (Q9NVM4 whole entry, looked up): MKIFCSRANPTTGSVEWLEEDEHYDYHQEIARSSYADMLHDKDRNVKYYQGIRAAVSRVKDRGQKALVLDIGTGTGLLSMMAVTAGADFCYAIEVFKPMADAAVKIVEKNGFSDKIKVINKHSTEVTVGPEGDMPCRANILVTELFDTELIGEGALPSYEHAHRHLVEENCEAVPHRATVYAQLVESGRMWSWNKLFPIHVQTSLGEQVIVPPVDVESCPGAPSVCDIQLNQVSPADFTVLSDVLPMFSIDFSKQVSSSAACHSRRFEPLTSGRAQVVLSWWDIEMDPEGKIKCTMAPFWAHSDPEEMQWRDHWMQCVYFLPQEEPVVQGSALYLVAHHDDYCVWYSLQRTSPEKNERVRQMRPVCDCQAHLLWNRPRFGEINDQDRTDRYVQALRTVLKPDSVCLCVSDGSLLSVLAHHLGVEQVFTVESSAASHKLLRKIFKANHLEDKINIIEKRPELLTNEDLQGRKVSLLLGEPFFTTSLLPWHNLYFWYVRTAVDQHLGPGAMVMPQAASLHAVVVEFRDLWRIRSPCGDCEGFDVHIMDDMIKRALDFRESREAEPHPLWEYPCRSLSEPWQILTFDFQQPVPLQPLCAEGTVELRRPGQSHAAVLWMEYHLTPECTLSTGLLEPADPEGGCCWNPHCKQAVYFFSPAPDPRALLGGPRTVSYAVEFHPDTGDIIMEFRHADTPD
Chain of UniProt P49643 (P49643 whole entry, looked up): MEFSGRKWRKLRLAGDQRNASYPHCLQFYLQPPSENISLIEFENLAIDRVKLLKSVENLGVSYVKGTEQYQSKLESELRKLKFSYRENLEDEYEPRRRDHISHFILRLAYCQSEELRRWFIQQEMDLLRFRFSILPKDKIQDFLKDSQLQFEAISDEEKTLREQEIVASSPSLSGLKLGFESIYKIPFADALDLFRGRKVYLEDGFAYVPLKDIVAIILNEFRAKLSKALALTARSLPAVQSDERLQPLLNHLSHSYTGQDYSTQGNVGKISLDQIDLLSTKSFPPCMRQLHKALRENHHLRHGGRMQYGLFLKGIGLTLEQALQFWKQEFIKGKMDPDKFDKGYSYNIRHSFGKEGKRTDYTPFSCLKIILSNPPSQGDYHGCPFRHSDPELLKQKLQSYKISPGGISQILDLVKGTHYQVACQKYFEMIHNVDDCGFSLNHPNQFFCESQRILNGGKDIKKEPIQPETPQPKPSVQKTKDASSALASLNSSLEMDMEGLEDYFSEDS
Chain of UniProt O95997 (O95997 whole entry, looked up): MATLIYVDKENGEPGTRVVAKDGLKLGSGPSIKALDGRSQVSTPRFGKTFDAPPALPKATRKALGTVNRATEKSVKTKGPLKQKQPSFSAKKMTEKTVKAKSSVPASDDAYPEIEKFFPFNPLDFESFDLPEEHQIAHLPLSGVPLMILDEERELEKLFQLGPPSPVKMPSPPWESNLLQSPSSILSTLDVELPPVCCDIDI
Chain of UniProt Q969N2 (Q969N2 whole entry, looked up): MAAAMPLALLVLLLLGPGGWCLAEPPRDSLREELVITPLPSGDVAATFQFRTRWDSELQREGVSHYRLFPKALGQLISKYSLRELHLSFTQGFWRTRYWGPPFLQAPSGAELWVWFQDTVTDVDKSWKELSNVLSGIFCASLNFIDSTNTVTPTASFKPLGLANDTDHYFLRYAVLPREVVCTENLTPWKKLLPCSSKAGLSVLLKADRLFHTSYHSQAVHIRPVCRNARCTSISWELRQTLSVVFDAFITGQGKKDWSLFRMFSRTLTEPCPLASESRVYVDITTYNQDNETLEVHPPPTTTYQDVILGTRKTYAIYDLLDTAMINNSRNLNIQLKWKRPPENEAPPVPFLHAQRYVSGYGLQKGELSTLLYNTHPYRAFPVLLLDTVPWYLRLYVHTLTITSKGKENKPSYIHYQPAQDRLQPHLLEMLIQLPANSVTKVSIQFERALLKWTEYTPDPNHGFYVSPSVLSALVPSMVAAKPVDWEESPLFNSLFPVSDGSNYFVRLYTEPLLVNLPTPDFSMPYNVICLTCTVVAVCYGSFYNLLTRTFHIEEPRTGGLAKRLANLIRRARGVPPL
Chain of UniProt Q32M88 (Q32M88 whole entry, looked up): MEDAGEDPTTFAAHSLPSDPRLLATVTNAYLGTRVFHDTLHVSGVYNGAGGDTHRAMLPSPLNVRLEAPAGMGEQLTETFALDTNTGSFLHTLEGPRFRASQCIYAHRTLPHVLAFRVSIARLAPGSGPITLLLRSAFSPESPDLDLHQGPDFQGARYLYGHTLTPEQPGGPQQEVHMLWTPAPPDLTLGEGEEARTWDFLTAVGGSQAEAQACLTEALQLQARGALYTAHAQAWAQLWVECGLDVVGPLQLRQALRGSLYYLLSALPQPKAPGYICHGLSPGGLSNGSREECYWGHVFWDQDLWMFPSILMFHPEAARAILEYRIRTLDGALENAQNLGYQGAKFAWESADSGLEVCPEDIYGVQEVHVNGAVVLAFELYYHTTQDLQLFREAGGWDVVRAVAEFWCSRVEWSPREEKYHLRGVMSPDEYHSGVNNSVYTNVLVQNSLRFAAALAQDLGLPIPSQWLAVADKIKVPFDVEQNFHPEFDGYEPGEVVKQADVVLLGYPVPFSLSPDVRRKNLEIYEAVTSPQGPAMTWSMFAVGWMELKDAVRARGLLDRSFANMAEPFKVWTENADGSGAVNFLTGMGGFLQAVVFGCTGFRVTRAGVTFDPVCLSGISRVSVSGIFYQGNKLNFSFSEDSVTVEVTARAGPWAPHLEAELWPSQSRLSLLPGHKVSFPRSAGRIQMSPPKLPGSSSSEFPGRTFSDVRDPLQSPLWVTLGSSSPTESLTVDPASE
Chain of UniProt Q92871 (Q92871 whole entry, looked up): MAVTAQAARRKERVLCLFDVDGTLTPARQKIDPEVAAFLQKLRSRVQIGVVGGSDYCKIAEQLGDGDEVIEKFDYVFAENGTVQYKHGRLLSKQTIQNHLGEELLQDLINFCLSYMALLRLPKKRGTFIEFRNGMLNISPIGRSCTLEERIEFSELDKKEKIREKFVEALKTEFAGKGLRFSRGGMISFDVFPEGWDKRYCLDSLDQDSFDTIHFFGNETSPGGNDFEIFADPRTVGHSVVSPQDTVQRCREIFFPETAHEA
Chain of UniProt Q9NR22 (Q9NR22 whole entry, looked up): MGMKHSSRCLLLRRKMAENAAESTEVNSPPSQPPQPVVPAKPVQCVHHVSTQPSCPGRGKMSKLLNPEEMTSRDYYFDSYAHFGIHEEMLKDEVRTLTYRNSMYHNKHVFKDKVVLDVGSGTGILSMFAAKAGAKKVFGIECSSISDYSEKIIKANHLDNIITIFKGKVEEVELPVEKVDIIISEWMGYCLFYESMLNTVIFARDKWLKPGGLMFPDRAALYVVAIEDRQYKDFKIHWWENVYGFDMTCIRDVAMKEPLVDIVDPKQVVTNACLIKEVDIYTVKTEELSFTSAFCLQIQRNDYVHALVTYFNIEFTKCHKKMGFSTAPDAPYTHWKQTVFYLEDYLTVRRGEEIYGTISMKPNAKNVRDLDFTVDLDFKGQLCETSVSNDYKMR
Chain of UniProt Q8IV08 (Q8IV08 whole entry, looked up): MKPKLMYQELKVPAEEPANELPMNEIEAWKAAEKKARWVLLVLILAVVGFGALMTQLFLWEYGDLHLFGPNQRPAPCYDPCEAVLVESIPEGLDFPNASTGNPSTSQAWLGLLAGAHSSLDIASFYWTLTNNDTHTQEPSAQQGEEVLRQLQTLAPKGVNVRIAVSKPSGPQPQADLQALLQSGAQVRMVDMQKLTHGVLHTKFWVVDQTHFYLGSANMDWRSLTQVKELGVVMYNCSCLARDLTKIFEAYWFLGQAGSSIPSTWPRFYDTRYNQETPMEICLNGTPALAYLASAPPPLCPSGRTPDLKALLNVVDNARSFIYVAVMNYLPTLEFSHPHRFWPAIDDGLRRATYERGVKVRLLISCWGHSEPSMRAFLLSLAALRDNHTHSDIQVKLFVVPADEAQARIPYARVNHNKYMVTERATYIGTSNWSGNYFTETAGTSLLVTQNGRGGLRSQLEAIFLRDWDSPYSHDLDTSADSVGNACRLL
Chain of UniProt Q9UNM6 (Q9UNM6 whole entry, looked up): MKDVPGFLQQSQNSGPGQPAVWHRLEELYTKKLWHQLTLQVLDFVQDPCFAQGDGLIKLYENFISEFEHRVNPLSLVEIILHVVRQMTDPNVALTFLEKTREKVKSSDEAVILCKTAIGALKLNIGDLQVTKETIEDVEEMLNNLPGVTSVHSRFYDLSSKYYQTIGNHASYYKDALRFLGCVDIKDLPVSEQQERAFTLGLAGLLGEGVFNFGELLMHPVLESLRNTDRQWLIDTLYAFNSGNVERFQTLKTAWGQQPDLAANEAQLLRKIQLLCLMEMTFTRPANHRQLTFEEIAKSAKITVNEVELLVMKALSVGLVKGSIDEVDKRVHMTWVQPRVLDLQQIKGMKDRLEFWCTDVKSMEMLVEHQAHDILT
Chain of UniProt P78356 (P78356 whole entry, looked up): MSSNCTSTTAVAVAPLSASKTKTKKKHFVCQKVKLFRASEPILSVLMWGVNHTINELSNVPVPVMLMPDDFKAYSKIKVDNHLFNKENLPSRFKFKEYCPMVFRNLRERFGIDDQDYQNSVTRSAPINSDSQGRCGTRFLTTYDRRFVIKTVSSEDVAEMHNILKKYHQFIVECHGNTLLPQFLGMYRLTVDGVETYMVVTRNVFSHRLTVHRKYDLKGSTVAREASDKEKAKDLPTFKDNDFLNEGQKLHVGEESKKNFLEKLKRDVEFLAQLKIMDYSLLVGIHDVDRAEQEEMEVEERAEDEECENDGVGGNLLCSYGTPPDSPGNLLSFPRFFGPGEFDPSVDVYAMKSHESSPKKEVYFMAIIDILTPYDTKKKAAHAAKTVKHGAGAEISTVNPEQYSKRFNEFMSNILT

Target	log2 fold change [1]	log2 fold change [2]	log2 fold change [3]	log2 fold change [4]	log2 fold change [5]	log2 fold change [6]	log2 fold change [7]	log2 fold change [8]	log2 fold change [9]	log2 fold change [10]
PSMD1 (UniProt Q99460)	0.086	0.007	-0.013	0.068	0.006	0.013	0.014	-0.019	0.094	-0.057
PTTG1 (UniProt O95997)	-0.006	-0.098	-0.015	-0.071	0.035	-0.043	0.027	-0.002	-0.023	-0.128
PPT2 isoform 3 (UniProt Q9UMR5)	0.035	0.008	-0.15	0.017	0.02	0.063	0.015	0.018	0.029	0.034
POLR2D (UniProt O15514)	0.04	0.145	-0.016	0.022	-0.026	-0.133	-0.078	0.049	-0.015	-0.06
PMM1 (UniProt Q92871)	0.005	0.006	-0.01	0.002	-0.021	0.113	0.034	-0.005	0.004	-0.012
PIP4K2B (UniProt P78356)	0.06	0.083	-0.053	0.118	0.096	0.053	-0.009	0.202	0.044	0.069
PIP4K2C (UniProt Q8TBX8)	0.016	0.192	-0.125	0.293	-0.027	-0.071	-0.036	0.497	0.12	0.036
PRMT8 (UniProt Q9NR22)	0.403 (active)	-0.149	-0.118	-0.054	0.21	0.029	-0.031	-0.039	-0.057	-0.006
PRPF38A (UniProt Q8NAV1)	-0.039	-0.015	-0.105	-0.006	0.004	0.002	0.152	-0.212	0.095	-0.122
PSMD13 (UniProt Q9UNM6)	-0.049	0.015	-0.044	0.006	-0.018	0.001	-0.017	0.033	0.044	-0.108
PTP4A1 (UniProt Q93096)	-0.035	-0.202	-0.007	0.016	0.039	-0.029	0.063	-0.001	-0.075	0.059
PMPCB (UniProt O75439)	-0.03	0.024	-0.02	0.023	-0.043	-0.009	0.037	-0.103	-0.012	0.023
PRKAR1B (UniProt P31321)	0.001	0.085	0.129	0.045	-0.015	-0.031	0	0.07	0.024	-0.142
PRMT3 (UniProt O60678)	0.042	-0.05	-0.187	-0.034	0.055	0.041	0.042	-0.023	-0.027	-0.027
POLR2B (UniProt P30876)	-0.054	0.059	-0.043	-0.106	0.061	-0.089	0	0.1	0.09	-0.065
PRPF38B (UniProt Q5VTL8)	-0.199	-0.019	0.017	-0.203	0.006	0.033	0.028	-0.246	-0.006	-0.19
PML (UniProt P29590)	0.021	-0.027	-0.029	0.015	-0.002	-0.059	0.019	0.088	0.002	-0.042
PPIL1 (UniProt Q9Y3C6)	-0.054	0.059	0.008	-0.074	-0.001	-0.013	0.015	0.075	0.001	-0.051
PPM1G (UniProt O15355)	-0.147	-0.086	-0.018	-0.181	0.017	0.079	0.033	0.031	-0.114	-0.102
RAB11FIP1 (UniProt Q6WKZ4)	0.019	-0.121	-0.086	-0.009	0.041	0.091	0.065	0.016	0	-0.07
PGGHG (UniProt Q32M88)	-0.036	-0.155	-0.051	0.083	-0.033	0.019	-0.009	0.073	-0.076	0.058
PLD3 (UniProt Q8IV08)	0.008	-0.005	-0.177	-0.051	0.009	0.022	0.034	0.006	0.024	0.067
PRG4 (UniProt Q92954)	-0.168	-0.113	-0.16	-0.068	-0.156	0.201	-0.015	0	-0.109	-0.097
POLA1 (UniProt P09884)	-0.014	-0.068	-0.225	-0.04	0.07	0.054	0.155	0.021	-0.113	0.227
PRKAA1 isoform 2 (UniProt Q13131)	-0.141	-0.009	-0.049	-0.007	0.002	0.052	0.044	-0.006	-0.007	-0.056
PSMC4 (UniProt P43686)	0.018	-0.016	0.028	0.027	-0.023	-0.023	-0.015	-0.015	0.043	-0.051
PJA2 (UniProt O43164)	-0.006	-0.047	-0.049	0.029	0.004	-0.001	-0.005	0.026	-0.059	-0.075
PRIM2 (UniProt P49643)	-0.035	-0.141	-0.16	-0.061	0.058	0.098	0.135	0.033	-0.096	-0.018
PIGT (UniProt Q969N2)	-0.01	-0.002	-0.077	-0.002	0.018	0.05	0.04	0	-0.01	-0.089
PRMT7 (UniProt Q9NVM4)	0.034	-0.093	-0.165	-0.021	0.026	-0.023	-0.032	0.067	-0.103	-0.05
